Compound activity: PubChem, National Center for Advancing Translational Sciences (NCATS)
Sampled rows, rich in hits. Any-hit rate of the full collection: about 4.6%.
D1 ag – Allosteric Agonists of the Human D1 Dopamine Receptor: qHTS; AID 504660, 2011; D(1A) dopamine receptor (Homo sapiens), P21728; activation, % at 2 µM; 1% of 360,000 active; HEK293 T-REx D1 cells, calcium flux, agonist mode; further: 0% is about no effect
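Tetracycline-induced HEK293 TREx D1 cells, force-coupled to calcium signalling, were dye-loaded with a no-wash calcium kit. Compound was pin-added after a 10 s baseline. Fluorescence was read kinetically at 1 cycle/s for 180 s, with calcium rises flagged as agonism.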
D1 potentiator – Potentiators of Human D1 Dopamine Receptor: qHTS; 0.036% of 360,000 active; potentiation, % at 10 µM; AID 504651, 2011; HEK293 TREx D1 cells, calcium flux, dopamine EC20 potentiation; in the data active means potentiation above about 30%; further: 0% is about no effect
TRHR PAM – qHTS for Small Molecule Agonists and Allosteric Enhancers of Human TRH Receptor: Primary Screen for Enhancers | Thyrotropin-releasing hormone receptor (Homo sapiens), P34981 | TRHR cells, fluo-8 calcium fluorescence, EC20 TRH enhancement | enhancement, % at 2 µM | 0.66% of 360,000 active; in the data active means enhancement above about 30%; further: 0% is about no effect
Target sequence (P34981 whole entry, looked up): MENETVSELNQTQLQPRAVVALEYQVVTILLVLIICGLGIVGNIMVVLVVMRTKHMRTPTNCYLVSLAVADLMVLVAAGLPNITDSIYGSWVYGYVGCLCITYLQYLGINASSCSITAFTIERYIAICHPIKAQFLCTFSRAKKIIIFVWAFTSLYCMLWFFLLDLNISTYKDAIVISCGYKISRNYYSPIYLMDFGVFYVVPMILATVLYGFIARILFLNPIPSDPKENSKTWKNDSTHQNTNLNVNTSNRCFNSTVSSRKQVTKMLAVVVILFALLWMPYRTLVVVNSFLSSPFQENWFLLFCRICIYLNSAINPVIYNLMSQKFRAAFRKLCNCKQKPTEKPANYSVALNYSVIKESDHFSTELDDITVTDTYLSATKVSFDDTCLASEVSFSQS
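Enhancer read-out: after compound pinning and an initial kinetic agonist-mode read, an EC20 of TRH (10 nM final) was injected and fluo-8 calcium signal (Ex 480/Em 530) followed at 1 s/cycle for 100 cycles in TRHR-expressing cells.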
D1 antag – Antagonist of Human D 1 Dopamine Receptor: qHTS; activity change, negative = inhibition, % at 10 µM; D(1A) dopamine receptor (Homo sapiens), P21728; AID 504652, 2011; 3.2% of 360,000 active; HEK293 TREx D1 cells, calcium flux, dopamine EC80; hits give low values; in the data active means activity change below about -30%; further: on the % scale 0 is the no-effect control and ±100 the full control effect
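Using tetracycline-induced force-coupled D1 Hek293 cells and a calcium dye, signals were followed for 180 s after compound, then for 180 s after EC80 dopamine, to detect inhibitors.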
TRHR agonist – qHTS for Small Molecule Agonists and Allosteric Enhancers of Human TRH Receptor: Primary Screen for Agonists. Thyrotropin-releasing hormone receptor (Homo sapiens), P34981. TRHR cells, calcium flux fluo-8, FDSS agonist mode. activation, % at 2 µM. 0.18% of 360,000 active; further: 0% is about no effect
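In this calcium-flux screen, cells bearing human TRHR are dye-loaded with fluo-8, baselined for 10 cycles, then exposed to library compounds; positive kinetic calcium responses during the agonist phase mark hits, with TRH as control.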
* marks the source's active call; other numbers are inactive results. Unless noted, no stated cut-off is given here; in the data, active means activation above about 30%; inactive means the rest.

SMILES	D1 ag	D1 potentiator	TRHR PAM	D1 antag	TRHR agonist
NNC(=O)c1cc2sccc2s1	-0.6	-6.2	-15.8	-35.9*	1.1
Cc1cccc(C)c1N1CCN(C(=O)Nc2ccc3c(c2)OCCO3)CC1	19.7	-6.2	-1.2	-34.4*	0.1
CCCN1CCC(=O)N([C@H](CSc2ccc(OC)cc2)CC(C)C)CC1	0.3	-2.0	-5.7	-33.6*	-0.2
Cc1cc2c(cc1C)NC(c1c(C)n(C)n(-c3ccccc3)c1=O)C1=C(CC(C)(C)CC1=O)N2 (stereo not given)	81.4*	-3.9	0.6	9.1	42.9*
Cc1cc2[nH]c(=O)c3ccccc3n2n1	2.0	-6.6	-5.2	-71.6*	1.2
Cc1cccc(NC(=S)NC2CC3CCCC(C2)N3Cc2cccs2)c1 (stereo not given)	13.1	-19.6	4.7	-88.9*	2.0
O=C(COc1nsnc1N1CCOCC1)N/N=C/c1ccccc1O	11.1	-5.0	31.9*	-3.1	1.6
CN(Cc1ccccc1)C(=O)CSc1nnc(-c2cccc(Cl)c2)o1	55.9*	4.3	-0.1	-53.7*	-0.6
CCCCOc1ccc(C(=O)Nc2ccc(-c3cc4ccccc4oc3=O)cc2)cc1	0.9	0.6	-8.0	-11.9	-1.4
COc1cc(NC(=O)c2cc(C)no2)c(OC)cc1Cl	-0.9	-0.4	-9.3	-8.8	-1.0
COc1cc(/C=C2\C(=N)N3N=CSC3=NC2=O)ccc1OS(=O)(=O)c1ccccc1[N+](=O)[O-]	3.8	-3.0	-3.6	-30.0*	0.0
CN1CC=C2C(C#N)=C(N)C(C#N)(C#N)C(CCc3ccccc3)C2C1 (stereo not given)	8.1	-8.8	22.2	-61.8*	4.6
CCOC(=O)N1CCN(C(=O)CCS(=O)(=O)c2cc3c(cc2Cl)NC(=O)CO3)CC1	3.6	-10.9	-0.1	21.4	0.2
O=C(NCCc1ccccc1)c1nnc(Cc2cccc(F)c2)o1	37.8*	-0.2	-3.9	4.9	-0.3
COc1ccc(S(=O)(=O)Nc2cc(Cl)ccc2-n2cncn2)cc1	-0.5	-1.2	5.8	-61.5*	1.1
CC(=O)Oc1cccc(-c2nc3ccccc3c(=O)o2)c1	0.1	-2.4	-3.6	1.0	0.0
COc1ccc(CNC(=O)CCNC(=O)N2CCn3c2nc2ccccc23)cc1	1.3	1.8	1.9	-5.8	0.5
COc1ccccc1CNC(=O)C1CCN(S(=O)(=O)c2ccc(-n3cnnn3)cc2)CC1	5.3	-7.2	-1.8	-38.7*	-1.0
Cc1cc(C)nc(NS(=O)(=O)c2ccc(NC(=O)COc3ccccc3)cc2)n1	1.0	-7.2	8.7	-17.5	-0.3
Cc1cc(/C=N/NC(=O)c2ccncc2)c(C)n1-c1ccccc1	1.5	-5.3	-6.4	-2.5	-1.0
Cc1ccc(NC(=O)C2CCN(C(=O)N3CCOc4ccccc43)CC2)cc1	1.3	-5.1	-3.5	-0.2	0.0
Cc1cccc(OCC(=O)NCCCNC(=O)c2cnccn2)c1	0.9	2.8	-2.5	0.0	0.4
Cc1ccc(C)c(N2CCN(CCCNC(=O)CCC(=O)N3CCOc4ccc(Cl)cc43)CC2)c1	17.4	-9.9	-0.3	-2.2	2.0
CC(C)CCOCC(=O)Oc1ccccc1C(=O)O	3.3	-1.4	30.0*	-10.0	0.5
CCc1ccccc1-n1nnnc1SCC(=O)Nc1ccc(N2CCN(C)CC2)cc1	3.0	-6.5	-1.9	-60.3*	0.4
SMILES	D1 ag	D1 potentiator	TRHR PAM	D1 antag	TRHR agonist
CCC(=O)NNc1nc2c(F)cccc2s1	-0.1	0.9	19.4	-5.8	0.0
Cc1ccccc1-n1nnnc1SC(C)C(=O)Nc1ccc(N2CCN(C)CC2)cc1 (stereo not given)	14.1	-10.5	7.3	-67.9*	0.3
COc1ccc(NC(=O)COc2cccc(C(F)(F)F)c2)cn1	0.5	0.1	23.0	1.6	0.5
O=S(=O)(NCc1cccs1)c1ccc(Br)cc1	3.5	-3.5	4.3	-32.8*	0.1
CCOC(=O)C1CCCN(c2nc3ccccc3nc2C(C#N)C(=O)OCC)C1 (stereo not given)	9.5	-13.6	-1.1	-25.8	1.5
O=C(COC(=O)CSc1ccc([N+](=O)[O-])cc1)NCc1cccs1	7.3	-4.8	10.6	-55.3*	-0.6
COc1cc(NC(=O)CN(C)S(=O)(=O)c2cccs2)cc(OC)c1	0.6	0.6	-1.3	-7.7	-0.8
COCCNC(=O)C(=O)Nc1ccc2nc3n(c(=O)c2c1)CCCCC3	0.0	-3.9	-4.0	-52.3*	-0.2
O=C(CCc1ccccc1)C(=O)N1CCCC(C(=O)c2cccc(Cl)c2)C1 (stereo not given)	8.2	-0.3	-14.9	-26.1	3.5
N=c1c(C(=O)NC2CCCC2)cc2c(=O)n3ccccc3nc2n1CCN1CCOCC1	2.1	2.6	0.7	9.4	0.2
Cc1nc2ccc(C(=O)O)cc2c2c1CC(CN)O2 (stereo not given)	5.5	-1.5	-0.1	6.1	0.7
COc1ccc(C2C=C(c3ccccc3)Nc3nc(NC(=O)/C=C/c4ccccc4)nn32)cc1 (stereo not given)	0.8	-1.1	2.2	9.7	-0.3
CC(=O)NS(=O)(=O)c1ccc(N=NN2CCOCC2)cc1	0.1	-6.3	-22.5	-57.1*	-0.7
CN1C2CCC1CC(NC(=O)c1ccc(Cl)cc1)C2 (stereo not given)	29.9	2.6	4.3	-32.0*	2.9
COc1cc(CCCN2C(=O)C(=O)NC[C@@H]2c2ccccc2)cc(OC)c1OC	1.2	-5.0	4.8	-0.7	-0.4
Cc1cccc(CSc2cn(CC(=O)N3CCCCCC3)c3ccccc23)c1	10.2	-6.2	4.8	-22.3	-2.3
CNCc1cc(Br)c(OCC(=O)Nc2ccccc2OC)c(OC)c1	13.6	-3.5	4.2	2.7	2.0
CN1CCC(N(C)S(=O)(=O)c2ccc(NC(=O)COc3ccc(Cl)cc3)cc2)CC1	47.6*	-2.9	-0.4	-17.9	1.7
CC(NC(=O)COC(=O)c1ccc(N(C)C)cc1)c1ccccc1 (stereo not given)	-0.3	-7.6	1.8	-70.0*	-0.2
